Results reported in PubChem BioAssay (NCI).
This is part of a sample that, as a whole, favours compounds with a hit. Of some 83,000 tested, about 20% had one in any assay.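 Testing used 96-well plates and a 48-hour single-concentration exposure. Example: -40 means 40% of the starting cells died.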 Values without a mark were called inactive. The source made the active and inactive calls. Rule for the calls: active = growth percent below 10; inactive = the rest.

How the values were obtained:
Experiment in all cases: NCI-60 one-dose screen, 48 h (100 = growth as untreated, 0 = no growth, -100 = all killed)
[1] = test system: T-47D breast; conditions: 10 µM unless noted
[2] = test system: BT-549 breast; conditions: 10 µM unless noted
[3] = test system: MDA-MB-435 melanoma; conditions: 10 µM unless noted
[4] = test system: SW-620 colon; conditions: 10 µM unless noted
[5] = test system: MCF7 breast; conditions: 10 µM unless noted
[6] = test system: HCT-116 colon; conditions: 10 µM unless noted
[7] = test system: KM12 colon; conditions: 10 µM unless noted
[8] = test system: HCC-2998 colon; conditions: 10 µM

| SMILES | growth [1] | growth [2] | growth [3] | growth [4] | growth [5] | growth [6] | growth [7] | growth [8] |
| --- | --- | --- | --- | --- | --- | --- | --- | --- |
| O=C(COc1ccc(/C=C2\Cc3ccc(Cl)cc3C2=O)cc1)Nc1nccs1 | 85.2% | 106% | 113% | 106% | 89% | 91.3% | 115% | – |
| CC[C@@H]1C(=O)N(C)c2cnc(Nc3ccc(C(=O)NC4CCC(N5CCN(CC6CC6)CC5)CC4)cc3OC)nc2N1C(C)C (stereo partly specified) | 7.48% (active) | 18.3% | -29.6% (active) | 12.2% | -24% (active) | -6.9% (active) | 4.24% (active) | – |
| COc1ccc(C2OC(c3cc(-c4cc5ccccc5o4)nn3-c3ccccc3)=NN2C(C)=O)cc1 (stereo unspecified) | 86.5% | 97.2% | 108% | 107% | 100% | 88.6% | 107% | – |
| COC1CCC(N2C(=O)CNc3ncc(-c4ccc(C(C)(C)O)nc4)nc32)CC1 (stereo unspecified) | -24% (active) | -8.77% (active) | -27.9% (active) | 12% | 3.23% (active) | 11.4% | 7.39% (active) | – |
| CNc1ncc2cc(-c3cc(NC(=O)NCCC(C)(C)C)c(F)cc3C)c(C)nc2n1 | -2% (active) | 30.5% | 9.76% (active) | 17.5% | 45.7% | 4.36% (active) | 18.2% | – |
| COc1ccc(COc2cc3oc(=O)c4cc(C(C)O)ccc4c3cc2OC)cc1 (stereo unspecified) | 44.2% | 59.8% | 3.55% (active) | 49.7% | 45.6% | 49% | 53% | – |
| Oc1ccc(/C=N/Nc2nnc(N/N=C/c3ccc(O)cc3O)c3ccccc23)c(O)c1 | -53.2% (active) | -23.6% (active) | -6.07% (active) | -1.28% (active) | -57.2% (active) | -44.1% (active) | -73.2% (active) | – |
| Clc1ccc(/C=C/c2cc(N3CCOCC3)c3cc(Cl)c(Cl)cc3n2)cc1 | 91.3% | -20.4% (active) | 91% | 111% | 91.7% | 98.3% | 63.5% | – |
| COc1ccc(Br)cc1NC(=O)Nc1cccc2c1ccn2Cc1ccnc(N)c1 | 6.9% (active) | 51.1% | 11.1% | 19.4% | 16.5% | 16.8% | 10.3% | – |
| CC#CC(=O)N1CCC[C@H]1c1nc(-c2ccc(C(=O)Nc3ccccn3)cc2)c2c(N)nccn12 | 58.1% | 84.5% | 91.5% | 112% | 77.5% | 83.7% | 91.8% | – |
| FC(F)c1nc2ccccc2n1-c1nc(N2CCOCC2)nc(N2CCOCC2)n1 | -36.1% (active) | -8.49% (active) | -8.55% (active) | 13.4% | 1.28% (active) | 14% | 3.42% (active) | – |
| COc1ccc(-c2cc3c(oc2=O)-c2ccccc2OC3OC(C)=O)cc1 (stereo unspecified) | 68.5% | 102% | 110% | 98.7% | 89.6% | 74% | 111% | – |
| O=C1CCC(=O)CC1 | 102% | – | 102% | 103% | 101% | 109% | 106% | 99.9% |
| O=C(Nc1cccc([N+](=O)[O-])c1)c1ccc(Cl)c(Cl)c1 | 54.8% | – | 92% | 96.2% | 49% | 56.8% | 93.8% | 120% |
| O=C(N/N=C/c1ccc(Cl)cc1)c1cc(-c2cc3ccccc3o2)nn1-c1ccccc1 | 85.6% | – | 103% | 101% | 85.6% | 92.3% | 102% | – |
| ClCc1ccc(-c2ccc(Cn3cnc4c(Cl)nc(Cl)nc43)cc2)cc1 | -23.5% (active) | – | 4.56% (active) | -31.6% (active) | -31.8% (active) | -59.6% (active) | -66.9% (active) | – |
| CO[C@@H](C)Cn1c(=O)n(C)c2cnc3ccc(-c4cncc(C(C)(C)O)c4)cc3c21 | -21.9% (active) | -6.62% (active) | 0.636% (active) | 9.31% (active) | 6.25% (active) | 3.72% (active) | 5.54% (active) | – |
| CN(C)C1CCN(C(=O)c2ccc(NC(=O)Nc3ccc(-c4nc(N5CCOCC5)nc(N5CCOCC5)n4)cc3)cc2)CC1 | -45.3% [2.5 µM] (active) | -10.1% [2.5 µM] (active) | -16.6% [2.5 µM] (active) | 8.13% [2.5 µM] (active) | 3.87% [2.5 µM] (active) | 12.8% [2.5 µM] | 5.58% [2.5 µM] (active) | – |
| CC(=O)OC1Oc2ccccc2-c2oc(=O)c(-c3cc4ccc(N(C)C)cc4oc3=O)cc21 (stereo unspecified) | -4.17% (active) | 15.9% | 44.5% | 61.7% | 68.5% | 20.7% | 71.8% | – |
| C[C@H](NC(=O)c1c(N)nn2cccnc12)c1cc2cccc(C#Cc3cnn(C)c3)c2c(=O)n1-c1ccccc1 | -22.3% (active) | 2.12% (active) | 30.9% | 13.4% | 5.42% (active) | 1.33% (active) | -14% (active) | – |
| Brc1ccc([I+]c2ccc(Br)cc2)cc1 | 16.4% | – | 19.5% | 17.8% | 7.26% (active) | 8.91% (active) | 3.55% (active) | 25% |
| CCOc1ccc(N=C(C)Nc2ccc(OCC)cc2)cc1 | 105% | – | 115% | 104% | 102% | 104% | 117% | 104% |
| CC(C)c1cc(CNc2nc(Nc3cc(C4CC4)[nH]n3)cc(N3CCN(C)CC3)n2)on1 | 6.24% (active) | -21.9% (active) | -10.9% (active) | 7.6% (active) | 11.5% | 3.46% (active) | 4.41% (active) | – |
| Cc1ccc(N)cc1CN1C(=O)c2ccccc2C1=O | 110% | – | 106% | 108% | 108% | 93.4% | 111% | 104% |
| CC(=O)OC(C(=O)c1ccccc1)c1ccccc1 (stereo unspecified) | 95.5% | – | 108% | 99.3% | 95.8% | 95.8% | 101% | 112% |
| O=S1(=O)OC(c2ccc(O)c(Cl)c2)(c2ccc(O)c(Cl)c2)c2ccccc21 | 97.2% | – | 113% | 100% | 104% | 99.8% | 103% | 103% |
| O=[N+]([O-])c1cc(Br)cc2c1[nH]c1ccc(Br)cc12 | 42.9% | – | 86.4% | 67% | 45.8% | 36.6% | 71.4% | 94.3% |
| c1ccc2c(c1)CCN(NCCN1CCCC1)C2 | 91.4% | 99.8% | – | 94.8% | 96.5% | 85.6% | 100% | 95% |
| COc1ccc2c(OCc3nnc4ccc(-c5ccccc5)nn34)ccnc2c1 | 71.1% [2.5 µM] | 102% [2.5 µM] | 103% [2.5 µM] | 109% [2.5 µM] | 93.4% [2.5 µM] | 98.4% [2.5 µM] | 94.3% [2.5 µM] | – |
